Assay [1] has as its target Protein phosphatase 1D (Homo sapiens) (UniProt O15297). The assay can be described thus: RapidFire Mass Spectrometry qHTS Assay for Modulators of WT P53-Induced Phosphatase 1 (WIP1) (AID 1347424).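 Further: amount of dephosphorylated VEPPL-S-QETFS peptide product formed by WIP1; series mostly up to about 63 µM.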 Put shortly: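 10 nM WIP1 + cpd, 1 h RT; + 2 uM VEPPL-pS-QETFS, 5 min RT; stop 0.5% formic acid; labelled product standard 1 uM; RapidFire MS. Buffer 50 mM Tris pH 7.5, 30 mM MgCl2, 1 mM TCEP.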
On the technique in general: In qHTS, concentration-response curves come from the screen itself.

For assay [2] the target is unchanged. The experiment in a line: Rhodamine-PBP qHTS Assay for Modulators of WT P53-Induced Phosphatase 1 (WIP1) (AID 1347425). Put shortly:
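Steps: enzyme with Rh-PBP sensor and compounds, room-temperature incubation of 1 hr, baseline read, addition of VEPPL-pS-QETFS (10 uM final), kinetic fluorescence reads at 525/598 nm. Activity equals final minus baseline signal.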

Assay [3] in a line: Validation qHTS assay for inhibitors of Activation Induced Cytidine Deaminase (AID): UDG Counterscreen signal (AID 1347427). In short, it runs like this: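 Counterscreen read of UDG activity (2 U/mL, 4/3x) in the FRET deamination format with AID (1 uM, 4/3x), DJC20/DJC23 substrates (250 nM, 4x), 4 h at room temperature. NaOH stop, fluorescence at 560 ex/665 em.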
Assay [4] deals with Single-stranded DNA cytosine deaminase (Homo sapiens) (UniProt Q9GZX7). The assay can be described thus: Validation qHTS assay for inhibitors of Activation Induced Cytidine Deaminase (AID): AID signal (AID 1347429). In short, it runs like this:
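FRET deamination assay: 1 uM AID (4/3x stock) with UDG, compound up to 114 uM, then 250 nM DJC20/DJC23 substrate (4x stock) for 4 hr at room temperature. NaOH added, 30 min; fluorescence read 540/590 nm.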

The nature of assay [5]: Primary qHTS for inhibitors of La Crosse Virus (LACV) - induced cell death in SH-SY5Y cells (AID 1508616).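 Further: top concentration of the series differs between compounds; higher means more rescue of cells from virus-induced death.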 In short, it runs like this:
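SH-SY5Y cells (6000/well) plated 24 h, then given compounds by pin transfer and LACV at 0.01 MOI for 6 days at 37C. Viability measured by ATPLite luminescence, normalized to infected DMSO and uninfected DMSO.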

Assay [6] concerns the target Calcium and integrin-binding protein 1 (Homo sapiens) (UniProt Q99828). The assay can be described thus: Validation qHTS for Identification of Calcium Integrin Binding protein 1 (CIB1) Competitor (AID 1508618). Put shortly:
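In this qHTS validation, the LOPAC set (up to 114 uM) was tested for blocking CIB1 binding to a fluorescein-tagged alphaIIb peptide, with FP detection at 480/540 nm.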

The target is the same in assay [7]. The assay can be described thus: Primary qHTS for Identification of Calcium Integrin Binding Protein 1 (CIB1) Competitor (AID 1508620).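 Further: GST tagged CIB1 binding a fluorescein labelled alphaIIb integrin peptide tracer; top concentration of the series differs between compounds.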 In short, it runs like this: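 CIB1-GST (1 uM final) and compound incubated 15 min at room temperature before adding FITC-alphaIIb peptide tracer (100 nM final). Competition for binding read by fluorescence polarization (ex 480, em 540) after another 15 min at room temperature.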

A short description of assay [8]: Confirmatory qHTS for small molecule stabilizers of the endoplasmic reticulum resident proteome: Secreted ER Calcium Modulated Protein (SERCaMP) assay (AID 1508628). Further: nearly all actives have a fitted effect of over 40% in size. Further: potency means the concentration at half of the fitted maximal effect. Put shortly: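 SH-SY5Y cells stably expressing GLuc-SERCaMP, treated 16 h with compound (primary 1.53, 7.67, 38.3 uM; confirmation 11 concentrations, up to 76.6 uM), then 100 nM thapsigargin for 4 h. Secreted Gaussia luciferase in medium read by coelenterazine luminescence.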

Several values for one entry are separate records, joined by “and”; a condition that tells them apart may be missing. Identical values can stand only once. Records with an inconclusive call do not appear. Activity calls are given as the source filed them. The call rests on the fitted dose curve; in most records, active means well fitted curve in the direction sought with a large enough effect; inconclusive means small, poorly fitted or top-dose-only effect, or another doubt; inactive means no such curve, though single readings can be large; an effect the other way counts as inactive or inconclusive.

Chain of Protein phosphatase 1D (Homo sapiens) (O15297 whole entry, looked up): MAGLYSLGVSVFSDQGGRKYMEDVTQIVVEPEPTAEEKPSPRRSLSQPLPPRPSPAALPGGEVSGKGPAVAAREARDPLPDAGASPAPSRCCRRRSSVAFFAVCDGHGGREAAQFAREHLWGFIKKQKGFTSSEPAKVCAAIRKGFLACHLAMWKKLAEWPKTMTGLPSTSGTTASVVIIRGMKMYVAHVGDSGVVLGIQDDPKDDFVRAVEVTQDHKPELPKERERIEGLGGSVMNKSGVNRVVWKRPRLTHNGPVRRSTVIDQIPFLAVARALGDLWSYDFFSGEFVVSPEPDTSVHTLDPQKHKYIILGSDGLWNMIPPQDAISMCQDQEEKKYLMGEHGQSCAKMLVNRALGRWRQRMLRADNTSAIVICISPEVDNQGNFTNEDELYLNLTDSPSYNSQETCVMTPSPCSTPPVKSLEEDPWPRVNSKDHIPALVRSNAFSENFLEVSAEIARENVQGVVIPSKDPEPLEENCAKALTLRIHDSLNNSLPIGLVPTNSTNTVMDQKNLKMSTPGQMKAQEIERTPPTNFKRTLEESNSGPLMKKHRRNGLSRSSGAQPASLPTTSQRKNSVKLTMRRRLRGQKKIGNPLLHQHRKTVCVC
Chain of Single-stranded DNA cytosine deaminase (Homo sapiens) (Q9GZX7 whole entry, looked up): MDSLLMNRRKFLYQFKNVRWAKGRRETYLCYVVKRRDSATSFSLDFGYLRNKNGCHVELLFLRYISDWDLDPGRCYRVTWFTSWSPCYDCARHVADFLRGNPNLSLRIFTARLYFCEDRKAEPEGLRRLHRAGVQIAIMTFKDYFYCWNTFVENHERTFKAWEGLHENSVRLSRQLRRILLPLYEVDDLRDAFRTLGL
Chain of Calcium and integrin-binding protein 1 (Homo sapiens) (Q99828 whole entry, looked up): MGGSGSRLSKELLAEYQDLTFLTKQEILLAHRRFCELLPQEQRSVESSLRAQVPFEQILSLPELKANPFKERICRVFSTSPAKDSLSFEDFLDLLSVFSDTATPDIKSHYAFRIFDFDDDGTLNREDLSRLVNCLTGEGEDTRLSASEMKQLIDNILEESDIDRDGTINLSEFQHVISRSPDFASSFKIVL

Regarding `Fc1ccc([C@@H]2CCNC[C@H]2COc2ccc3c(c2)OCO3)cc1`, the Potency result in assay [1], in assay [3], in assay [4], in assay [5] and in assay [6] was “inactive” in each case. Besides, the compound was called inactive in assay [2].
On to `CN1CCN(CCCN2c3ccccc3Sc3ccc(Cl)cc32)CC1`, for which the Potency entry in assay [1], in assay [3], in assay [4], in assay [5] and in assay [7] was “inactive” throughout. The compound was called inactive in assay [2].
Turning to `Clc1ccc(C(c2ccccc2Cl)C(Cl)Cl)cc1` (centres undefined), the Potency entry in assay [1], in assay [3], in assay [4], in assay [5] and in assay [6] was “inactive” each time. Further, the call in assay [2] was inactive.
`CCCCc1oc2ccccc2c1C(=O)c1cc(I)c(OCCN(CC)CC)c(I)c1`: the Potency result in assay [1], in assay [3], in assay [4], in assay [5], in assay [6] and in assay [7] was “inactive” each time. Moreover, in assay [8], the Potency entry is “inactive”. Further, in assay [2], the outcome was inactive.
As for `COC(=O)Nc1nc2ccc(C(=O)c3cccs3)cc2[nH]1`, the Potency entry in assay [1], in assay [3], in assay [4] and in assay [6] was “inactive” in each case. Also, the compound was classed as inactive in assay [2].
Turning to `Cc1cn([C@H]2C[C@H](N=[N+]=[N-])[C@@H](CO)O2)c(=O)[nH]c1=O`, the Potency result in assay [1] and in assay [5] was “inactive” throughout. Moreover, the compound was classed as inactive in assay [2].
Take `CC(CCc1ccc(O)cc1)NCCc1ccc(O)c(O)c1` (centres undefined): the Potency result in assay [1], in assay [3], in assay [4], in assay [5] and in assay [6] was “inactive” each time. Besides, in assay [2], the outcome was inactive. Further, the Potency in assay [8] was 31.6 µM (active) and 39.8 µM (active) and 50.1 µM (active).
Consider `CCC1(c2ccccc2)C(=O)NCNC1=O`, for which the Potency entry in assay [1], in assay [5], in assay [6] and in assay [7] was “inactive” in each case. In addition, the call in assay [2] was inactive.
Consider `O=C(c1ccc(F)cc1)C1CCN(CCn2c(=O)[nH]c3ccccc3c2=O)CC1`, for which the Potency entry in assay [1], in assay [3], in assay [4], in assay [5], in assay [6] and in assay [7] was “inactive” each time. The compound was called inactive in assay [2].
In the case of `Clc1ccc2c(c1)C(N1CCNCC1)=Nc1ccccc1O2`, the Potency result in assay [1], in assay [3], in assay [4], in assay [5], in assay [6] and in assay [8] was “inactive” each time. For the same compound, the compound was called inactive in assay [2].
Regarding `Clc1ccccc1C(c1ccccc1)(c1ccccc1)n1ccnc1`, the Potency result in assay [1], in assay [3], in assay [4], in assay [5] and in assay [7] was “inactive” in each case. Moreover, the call in assay [2] was inactive.
For `Cn1c(=O)c2c(ncn2C)n(C)c1=O`, the Potency result in assay [1], in assay [3], in assay [4], in assay [5] and in assay [8] was “inactive” each time. Besides, in assay [2], the compound was classed as inactive.
In the case of `COc1cc2nc(N(C)CCCNC(=O)C3CCCO3)nc(N)c2cc1OC` (centres undefined), the Potency entry in assay [1], in assay [3], in assay [4], in assay [5] and in assay [6] was “inactive” each time. In assay [2], the outcome was inactive.
`CC1(C)O[C@H]2CC(=O)OC[C@]23[C@H]2CC[C@@]4(C)[C@H](c5ccoc5)OC(=O)[C@H]5O[C@]54[C@]2(C)C(=O)C[C@@H]13`: the Potency result in assay [1] and in assay [7] was “inactive” in each case. Besides, the outcome in assay [2] was inactive.
With `O=C(CCCN1CCC(O)(c2ccc(Cl)cc2)CC1)c1ccc(F)cc1`, the Potency entry in assay [1], in assay [3], in assay [4], in assay [5] and in assay [6] was “inactive” in each case. In addition, the outcome in assay [2] was inactive.
Consider `CN(CCOc1ccc(NS(C)(=O)=O)cc1)CCc1ccc(NS(C)(=O)=O)cc1`, for which the Potency entry in assay [1], in assay [5], in assay [6] and in assay [7] was “inactive” throughout. Moreover, the compound was classed as inactive in assay [2].
As to `CCc1cccc2c3c([nH]c12)C(CC)(CC(=O)O)OCC3` (centres undefined), the Potency entry in assay [1], in assay [3], in assay [4], in assay [5], in assay [6] and in assay [7] was “inactive” throughout. Besides, the outcome in assay [2] was inactive.
For `COc1cc2nc(N3CCN(C(=O)c4ccco4)CC3)nc(N)c2cc1OC`, the Potency result in assay [1], in assay [5], in assay [6] and in assay [7] was “inactive” each time. Also, in assay [2], the result was inactive.
As to `CC(C)Cc1ccc(C(C)C(=O)O)cc1` (centres undefined), the Potency entry in assay [1] and in assay [5] was “inactive” each time. Further, the result in assay [2] was inactive.
With `Cc1ccc(-c2cc(C(F)(F)F)nn2-c2ccc(S(N)(=O)=O)cc2)cc1`, the Potency result in assay [5], in assay [6] and in assay [7] was “inactive” throughout.
Turning to `Nc1ccn([C@H]2CC[C@@H](CO)O2)c(=O)n1`, the Potency entry in assay [1], in assay [3], in assay [4], in assay [5], in assay [6] and in assay [7] was “inactive” each time. The compound was classed as inactive in assay [2].
On to `O=C(C1CCCCC1)N1CC(=O)N2CCc3ccccc3C2C1` (centres undefined), for which the Potency entry in assay [1], in assay [5], in assay [6] and in assay [7] was “inactive” throughout. For the same compound, the call in assay [2] was inactive.
`COc1ccccc1OCCNCC(O)COc1cccc2[nH]c3ccccc3c12` (centres undefined): the Potency result in assay [1], in assay [3], in assay [4], in assay [5], in assay [6] and in assay [7] was “inactive” throughout. For the same compound, in assay [8], the Potency result was “inactive”. Further, the compound was called inactive in assay [2].
For the compound `COc1ccc(CCN(C)CCCC(C#N)(c2ccc(OC)c(OC)c2)C(C)C)cc1OC` (centres undefined), in assay [1], the Potency entry is “inactive”. For the same compound, the compound was classed as inactive in assay [2]. In addition, in assay [8], the Potency was 20 µM (active).
On to `Cn1c(=O)c2[nH]cnc2n(C)c1=O`, for which the Potency result in assay [1], in assay [5] and in assay [6] was “inactive” in each case. Besides, the outcome in assay [2] was inactive.
With `O=C1Cc2cc(CCN3CCN(c4nsc5ccccc45)CC3)c(Cl)cc2N1`, the Potency entry in assay [1], in assay [3], in assay [4], in assay [5], in assay [6] and in assay [7] was “inactive” each time. For the same compound, the compound was classed as inactive in assay [2].
On to `COc1ccc2c(c1)c(CC(=O)O)c(C)n2C(=O)c1ccc(Cl)cc1`, for which the Potency result in assay [3], in assay [4], in assay [5] and in assay [6] was “inactive” in each case.
As for `CN(C)C(=N)N=C(N)N`, the Potency entry in assay [1] and in assay [5] was “inactive” in each case. Further, the compound was called inactive in assay [2].
Consider `Cc1cn([C@H]2C=C[C@@H](CO)O2)c(=O)[nH]c1=O`, for which the Potency entry in assay [1], in assay [3], in assay [4], in assay [5] and in assay [6] was “inactive” each time. Further, the compound was called inactive in assay [2].
In the case of `CN1CCN2c3ccccc3Cc3ccccc3C2C1` (centres undefined), the Potency result in assay [1], in assay [3], in assay [4], in assay [5], in assay [6] and in assay [7] was “inactive” each time. Moreover, the result in assay [2] was inactive.
On to `CN(C)C(=O)C(CCN1CCC(O)(c2ccc(Cl)cc2)CC1)(c1ccccc1)c1ccccc1`, for which the Potency result in assay [1], in assay [3], in assay [4] and in assay [6] was “inactive” throughout. The compound was called inactive in assay [2].

For the origin of these results see PubChem BioAssay (NCATS).
